# Results published in PubChem BioAssay (NCATS).
# Inconclusive results are not listed. Where a call stands in place of a potency, no number is given. A number with no mark means an inactive call. Active and inactive are the calls of the source. The call rests on the fitted dose curve; in most records, active means well fitted curve in the direction sought with a large enough effect; inconclusive means small, poorly fitted or top-dose-only effect, or another doubt; inactive means no such curve, though single readings can be large; an effect the other way counts as inactive or inconclusive.
# Legend:
# [1] = target: ATP-dependent 6-phosphofructokinase (Trypanosoma brucei brucei) (UniProt O15648); assay: qHTS Assay to Find Inhibitors of T. brucei phosphofructokinase: hit validation (AID 492961);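 further: luminescence reports ADP formed as PFK phosphorylates fructose-6-phosphate with ATP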
# Summary of the method: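 Measures ADP output of PFK (1.25 nM) at 0.1 mM ATP, 0.5 mM F6P, pH 8.0 TEA buffer with 5 mM MgCl2. No-enzyme wells define full inhibition; uninhibited enzyme wells define zero.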
# [2] = target: Luciferin 4-monooxygenase (Photinus pyralis) (UniProt P08659); assay: Biochemical firefly luciferase enzyme assay for NPC (AID 624030);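 further: purified P. pyralis luciferase at 10 nM with luciferin and ATP substrate; nearly all actives have a fitted effect of over 70% in size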
# Summary of the method: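 Direct inhibition of firefly luciferase enzyme (10 nM final, 50 mM Tris Acetate) assessed by luminescence within 5 minutes. Percent activity scaled between DMSO and PTC124 positive control, with concentration-effect curves classified by fit quality and response.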
# [3] = qHTS profiling for inhibitors of Plasmodium falciparum proliferation (AID 504749); further: potency means the concentration at half of the fitted maximal effect; on all read-outs here: nearly all actives have a fitted effect of over 60% in size; conditions: P. falciparum in erythrocytes, SYBR Green DNA, 72 h; for activity, negative = inhibition: at 28.7 µM (top of the series)
# Summary of the method: (§1)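 Infected RBCs, 0.3% parasitemia/2.5% Hct final; cpd 72 h, 37 C, 5% CO2; lysis buffer with saponin/triton/SYBR Green I, o/n RT dark; FI 485/535; norm. to artemisinin (0.29 uM) and DMSO.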
# ATS189 = assay: as above; conditions: P. falciparum in erythrocytes, SYBR Green DNA, 72 h; series mostly up to 28.7 µM
# Summary of the method: as §1
# C2A = assay: as above; conditions: P. falciparum in erythrocytes, SYBR Green DNA, 72 h; series mostly up to 28.7 µM
# Summary of the method: as §1
# CP191 = assay: as above; conditions: P. falciparum in erythrocytes, SYBR Green DNA, 72 h; series mostly up to 28.7 µM
# Summary of the method: as §1
# CP215 = assay: as above; conditions: P. falciparum in erythrocytes, SYBR Green DNA, 72 h; series mostly up to 28.7 µM
# Summary of the method: as §1
# CP237 = assay: as above; conditions: P. falciparum in erythrocytes, SYBR Green DNA, 72 h; series mostly up to 28.7 µM
# Summary of the method: as §1
# CP238 = assay: as above; conditions: P. falciparum in erythrocytes, SYBR Green DNA, 72 h; series mostly up to 28.7 µM
# Summary of the method: as §1
# CP268 = assay: as above; conditions: P. falciparum in erythrocytes, SYBR Green DNA, 72 h; series mostly up to 28.7 µM
# Summary of the method: as §1
# CP269 = assay: as above; conditions: P. falciparum in erythrocytes, SYBR Green DNA, 72 h; series mostly up to 28.7 µM
# Summary of the method: as §1
# CP286 = assay: as above; conditions: P. falciparum in erythrocytes, SYBR Green DNA, 72 h; series mostly up to 28.7 µM
# Summary of the method: as §1
# CP329 = assay: as above; conditions: P. falciparum in erythrocytes, SYBR Green DNA, 72 h; series mostly up to 28.7 µM
# Summary of the method: as §1
# FAB9 = assay: as above; conditions: P. falciparum in erythrocytes, SYBR Green DNA, 72 h; series mostly up to 28.7 µM
# Summary of the method: as §1
# JCK = assay: as above; conditions: P. falciparum in erythrocytes, SYBR Green DNA, 72 h; series mostly up to 28.7 µM
# Summary of the method: as §1
# PC49 = assay: as above; conditions: P. falciparum in erythrocytes, SYBR Green DNA, 72 h; series mostly up to 28.7 µM
# Summary of the method: as §1
# [4] = target: Ubiquitin carboxyl-terminal hydrolase 1 (Homo sapiens) (UniProt O94782); assay: Inhibitors of USP1/UAF1: Pilot qHTS (AID 504865); further: nearly all actives have a fitted effect of over 35% in size; further: potency means the concentration at half of the fitted maximal effect
# Summary of the method: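 Enzyme-free wells gave the negative control, while test wells held 1nM USP1/UAF1 preincubated with compound for 15 min at room temperature. Ub-Rho at 150nM final started the reaction, and fluorescence at 480/540 nm was recorded kinetically.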
# CP192 = assay: qHTS profiling for inhibitors of Plasmodium falciparum proliferation (AID 504749); further: nearly all actives have a fitted effect of over 60% in size; further: potency means the concentration at half of the fitted maximal effect; conditions: P. falciparum in erythrocytes, SYBR Green DNA, 72 h; series mostly up to 28.7 µM
# Summary of the method: as §1
# CP201 = assay: as above; conditions: P. falciparum in erythrocytes, SYBR Green DNA, 72 h; series mostly up to 28.7 µM
# Summary of the method: as §1
# CP325 = assay: as above; conditions: P. falciparum in erythrocytes, SYBR Green DNA, 72 h; series mostly up to 28.7 µM
# Summary of the method: as §1
# Chain of ATP-dependent 6-phosphofructokinase (Trypanosoma brucei brucei) (O15648 whole entry, looked up): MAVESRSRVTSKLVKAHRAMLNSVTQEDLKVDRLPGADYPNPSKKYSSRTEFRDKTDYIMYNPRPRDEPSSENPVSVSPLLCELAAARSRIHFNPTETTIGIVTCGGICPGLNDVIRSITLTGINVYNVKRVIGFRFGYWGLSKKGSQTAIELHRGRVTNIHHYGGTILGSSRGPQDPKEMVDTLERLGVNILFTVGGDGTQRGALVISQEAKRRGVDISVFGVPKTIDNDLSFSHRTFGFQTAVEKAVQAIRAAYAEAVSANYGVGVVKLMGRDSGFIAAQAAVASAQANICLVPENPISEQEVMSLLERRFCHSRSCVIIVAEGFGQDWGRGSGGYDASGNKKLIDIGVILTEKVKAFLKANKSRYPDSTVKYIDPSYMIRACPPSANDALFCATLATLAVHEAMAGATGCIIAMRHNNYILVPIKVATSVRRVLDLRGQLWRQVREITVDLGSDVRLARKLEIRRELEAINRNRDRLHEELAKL
# Chain of Ubiquitin carboxyl-terminal hydrolase 1 (Homo sapiens) (O94782 whole entry, looked up): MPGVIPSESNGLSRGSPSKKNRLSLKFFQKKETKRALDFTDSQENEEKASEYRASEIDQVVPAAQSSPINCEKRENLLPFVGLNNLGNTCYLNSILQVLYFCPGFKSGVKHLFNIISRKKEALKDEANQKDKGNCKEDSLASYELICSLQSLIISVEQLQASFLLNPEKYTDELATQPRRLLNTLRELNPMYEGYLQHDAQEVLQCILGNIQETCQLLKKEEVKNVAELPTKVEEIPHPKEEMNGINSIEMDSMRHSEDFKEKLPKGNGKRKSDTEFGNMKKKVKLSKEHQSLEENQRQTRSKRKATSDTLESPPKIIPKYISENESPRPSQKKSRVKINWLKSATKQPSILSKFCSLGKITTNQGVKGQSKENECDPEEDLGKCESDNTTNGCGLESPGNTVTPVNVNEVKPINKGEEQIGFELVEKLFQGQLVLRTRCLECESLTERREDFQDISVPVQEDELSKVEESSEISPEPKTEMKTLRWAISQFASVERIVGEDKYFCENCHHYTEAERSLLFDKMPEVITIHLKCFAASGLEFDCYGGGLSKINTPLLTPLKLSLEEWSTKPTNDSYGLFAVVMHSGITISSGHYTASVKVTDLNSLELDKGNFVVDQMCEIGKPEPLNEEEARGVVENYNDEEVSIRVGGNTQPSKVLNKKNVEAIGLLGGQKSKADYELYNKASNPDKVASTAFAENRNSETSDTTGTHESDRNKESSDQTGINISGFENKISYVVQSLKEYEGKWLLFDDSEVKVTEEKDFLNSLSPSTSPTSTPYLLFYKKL
# Chain of Luciferin 4-monooxygenase (Photinus pyralis) (P08659 whole entry, looked up): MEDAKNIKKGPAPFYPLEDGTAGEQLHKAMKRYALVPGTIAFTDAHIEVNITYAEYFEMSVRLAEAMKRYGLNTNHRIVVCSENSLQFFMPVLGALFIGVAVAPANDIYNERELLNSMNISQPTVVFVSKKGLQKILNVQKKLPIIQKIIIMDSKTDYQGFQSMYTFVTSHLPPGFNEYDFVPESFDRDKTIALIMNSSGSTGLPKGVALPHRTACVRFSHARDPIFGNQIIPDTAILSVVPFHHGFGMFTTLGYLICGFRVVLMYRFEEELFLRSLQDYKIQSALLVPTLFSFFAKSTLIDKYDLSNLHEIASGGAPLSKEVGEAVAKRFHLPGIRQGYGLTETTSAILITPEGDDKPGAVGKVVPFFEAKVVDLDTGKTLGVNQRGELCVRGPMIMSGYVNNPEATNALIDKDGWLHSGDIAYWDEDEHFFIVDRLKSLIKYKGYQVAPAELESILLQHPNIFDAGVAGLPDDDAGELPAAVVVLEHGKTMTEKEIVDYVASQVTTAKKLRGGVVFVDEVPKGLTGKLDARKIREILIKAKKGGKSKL
smiles,measurement,setting,value
CCC/C=C/C=C/C(=O)OC1/C(=C/C(=O)OC)CC2CC(C(C)O)OC(=O)CC(O)CC3CC(OC(C)=O)C(C)(C)C(O)(CC4C/C(=C/C(=O)OC)CC(/C=C\C(C)(C)C1(O)O2)O4)O3 (centres undefined),outcome,[1],inactive
same,Potency,[2],inactive
same,Potency,[3]; parasite line A,1.58 µM (active)
same,Potency,[3]; parasite line B,1.78 µM (active)
same,Potency,ATS189,0.891 µM (active)
same,Potency,C2A,1.26 µM (active)
same,Potency,CP191,1.12 µM (active)
same,Potency,CP215,1.69 µM (active)
same,Potency,CP237,2.82 µM (active)
same,Potency,CP238,1 µM (active)
same,Potency,CP268,1.35 µM (active)
same,Potency,CP269,1.51 µM (active)
same,Potency,CP286,2.24 µM (active)
same,Potency,CP329,1.9 µM (active)
same,Potency,FAB9,2.24 µM (active)
same,Potency,JCK,3.16 µM (active)
same,Potency,PC49,1.26 µM (active)
CN(C)[C@@H](Cc1ccccc1)c1ccccc1,outcome,[1],inactive
same,Potency,[4],inactive
same,Potency,[2],inactive
same,"activity, negative = inhibition",[3]; parasite line A,6.12%
same,"activity, negative = inhibition",[3]; parasite line B,4.62%
same,Potency,ATS189,inactive
same,Potency,C2A,inactive
same,Potency,CP191,inactive
same,Potency,CP192,inactive
same,Potency,CP201,inactive
same,Potency,CP215,inactive
same,Potency,CP237,8.91 µM (active)
same,Potency,CP238,inactive
same,Potency,CP268,inactive
same,Potency,CP269,inactive
same,Potency,CP286,inactive
same,Potency,CP325,inactive
same,Potency,CP329,inactive
same,Potency,FAB9,inactive
same,Potency,JCK,inactive
same,Potency,PC49,inactive
CC(C)CCC(=O)OC1CCC2C3CCC4=CC(=O)CC[C@]4(C)C3CC[C@]12C (some centres undefined),Potency,[2],inactive
same,Potency,[3]; parasite line A,10 µM (active)
same,Potency,ATS189,8.91 µM (active)
same,Potency,CP191,6.31 µM (active)
same,Potency,CP192,inactive
same,Potency,CP201,inactive
same,Potency,CP215,inactive
same,Potency,CP237,11.2 µM (active)
same,Potency,CP268,inactive
same,Potency,CP269,inactive
same,Potency,CP286,4.47 µM (active)
same,Potency,CP325,inactive
same,Potency,CP329,inactive
same,Potency,FAB9,inactive
same,Potency,JCK,inactive
same,Potency,PC49,inactive
CN(C)C1C(=O)C(C(N)=O)C(=O)C2(O)C(=O)C3C(=O)c4c(O)cccc4C(C)(O)C3C(O)C12 (centres undefined),outcome,[1],inactive
same,Potency,[2],inactive
same,Potency,ATS189,inactive
same,Potency,C2A,inactive
same,Potency,CP191,inactive
same,Potency,CP192,inactive
same,Potency,CP201,inactive
same,Potency,CP215,inactive
same,Potency,CP238,inactive
same,Potency,CP329,inactive
same,Potency,FAB9,inactive
same,Potency,JCK,inactive
same,Potency,PC49,inactive
CC(=O)Oc1c2c(c(CC=C(C)C)c3c1C(=O)C1=CC4CC5C(C)(C)OC(C/C=C(\C)C(=O)O)(C4=O)[C@]15O3)OC(C)(CCC=C(C)C)C=C2 (some centres undefined),Potency,[4],12.6 µM (active)
NC1C[C@H]1c1ccccc1 (some centres undefined),Potency,[4],inactive
CNNC,Potency,[4],inactive
C[C@@]12C=CC(=O)C=C1CCC1C2CC[C@]2(C)C(=O)CCC12 (some centres undefined),Potency,[4],inactive
C[C@H]1O[C@H](O[C@H]2[C@H](O)[C@@H](O)[C@@H](O)[C@H](O)[C@@H]2O)[C@@H](N)C[C@@H]1NC(=N)C(=O)O,Potency,[4],inactive
CC(C)=O,Potency,[4],inactive
OCC(O)Cc1ccc2c(c1)OCO2 (centres undefined),Potency,[4],inactive
C=CCO[C@@H](Cn1ccnc1)c1ccc(Cl)cc1Cl,Potency,[4],inactive
CC1=CC(=O)c2c(O)cccc2C1=O,Potency,[4],17.8 µM (active)
CCCCN(CC)c1c([N+](=O)[O-])cc(C(F)(F)F)cc1[N+](=O)[O-],Potency,[4],inactive
CC1(C)C(C(Cl)Cl)C2(Cl)C(Cl)C(Cl)C1(Cl)C2(Cl)Cl (centres undefined),Potency,[4],inactive
COc1ccc(C(=O)O)cc1OC,Potency,[4],inactive
CC1(C)S[C@H]2[C@@H](N)C(=O)N2[C@H]1C(=O)O,Potency,[4],inactive
CN1[C@H]2CC(OC(=O)[C@H](CO)c3ccccc3)C[C@H]1[C@H]1O[C@H]12 (some centres undefined),Potency,[4],inactive
NCC(N)C(=O)c1ccccc1 (centres undefined),Potency,[4],inactive
COC(=O)/C(C)=C\CC12OC(C)(C)C3CC(C=C4C(=O)c5c(OC)c6c(c(CC=C(C)C)c5OC431)OC(C)(CCC=C(C)C)C=C6)C2=O (centres undefined),Potency,[4],39.8 µM (active)
Cc1cccc2c3c(ccc12)C1=C(C(=O)C3=O)C(C)CO1 (centres undefined),Potency,[4],50.1 µM (active)
CC1CC(Cl)CCC1C(=O)OC(C)(C)C (centres undefined),Potency,[4],inactive
CCC1C(=O)OC[C@H]1Cc1cncn1C (some centres undefined),Potency,[4],inactive
COc1cc2c(cc1OC)-c1c(OC)c(OC)c(C=O)c3c1[C@H](C2)N(C)CC3,Potency,[4],20 µM (active)
CC[C@]1(O)CC(O[C@@H]2CC(N(C)C)C(O)C(C)O2)c2c(cc3c(c2O)C(=O)c2c(O)cccc2C3=O)C1C(=O)OC (some centres undefined),Potency,[4],56.2 µM (active)
C/C=C1/C[C@@H](C)[C@](O)(CO)C(=O)OCC2=CCN3CC[C@@H](OC1=O)C23 (some centres undefined),Potency,[4],inactive
CNC1=CN(O)C(c2ccccc2)=c2cc(Cl)ccc2=N1,Potency,[4],inactive
same,Potency,[2],inactive
CC(CO)NC(=O)C1C=C2c3cccc4[nH]cc(c34)C[C@H]2N(C)C1 (some centres undefined),Potency,[4],inactive
C=CCN1CC[C@]23c4c5ccc(O)c4OC2C(=O)CC[C@]3(O)C1C5 (some centres undefined),Potency,[4],inactive
O=C1CC[C@]2(O)C3Cc4ccc(O)c5c4C2(CCN3CC2CC2)C1O5 (some centres undefined),Potency,[4],inactive
OCC1OC(n2cnc3cc(Cl)c(Cl)cc32)C(O)C1O (centres undefined),Potency,[4],inactive
CN(C)C1C(=O)C(C(N)=O)=C(O)[C@@]2(O)C(=O)C3=C(O)c4c(O)cccc4[C@@](C)(O)C3CC12 (some centres undefined),Potency,[4],inactive
CSc1nc(NC(C)C)nc(NC(C)C)n1,Potency,[4],inactive
CC(=O)OC1C2CCC3C1(CC(O)[C@@]1(O)[C@@H](CC(O)C1(C)C)[C@]3(C)O)C[C@@]2(C)O (some centres undefined),Potency,[4],inactive
CC[C@]1([C@H]2O[C@@H]([C@@H]3O[C@](O)(CO)[C@@H](C)C[C@H]3C)C[C@H]2C)CC[C@@H]([C@]2(C)CC[C@@]3(C[C@@H](O)[C@@H](C)[C@@H]([C@H](C)[C@H](OC)[C@H](C)C(=O)O)O3)O2)O1,Potency,[4],inactive
same,Potency,[2],inactive
CC(=O)OC1CCC2(C)C3=C(CCC2C1(C)C)[C@@]1(C)CCC(C(C)CCC=C(C)C)[C@@]1(C)CC3 (some centres undefined),Potency,[4],inactive
O=C1C=C2C(=CCOC2O)O1 (centres undefined),Potency,[4],50.1 µM (active)
CC(=O)OCC1=C(C(=O)O)N2C(=O)C(NC(=O)CCCC(N)C(=O)O)C2SC1 (centres undefined),Potency,[4],inactive
CN(CCC(N)CC(=O)NC1C=CC(n2ccc(N)nc2=O)OC1C(=O)O)C(=N)N (centres undefined),Potency,[4],inactive
COc1ccc(CC2NC[C@H](O)[C@H]2OC(C)=O)cc1 (some centres undefined),Potency,[4],inactive
N#Cc1c(Cl)c(Cl)c(Cl)c(C#N)c1Cl,Potency,[4],10 µM (active)
CC(C)N(C(=O)CCl)c1ccccc1,Potency,[4],inactive
CCC1C2CC3C4N(C)c5ccccc5[C@]45CC(C2C5O)N3C1O (some centres undefined),Potency,[4],inactive
COc1ccc(C2Oc3c(I)c(OC)cc(OC)c3CC2O)cc1OC (centres undefined),Potency,[4],inactive
